In assay [1] the target is Cell division control protein 42 homolog (Homo sapiens) (UniProt P60953). Briefly: inhibition of fluorescent GTP binding to constitutively active Cdc42 – biochemical, multiplex bead flow cytometry, Bodipy-FL-GTP, dose response (AID 1333).
Assay [2] shares this target. Briefly: inhibition of fluorescent GTP binding to wildtype Cdc42 – biochemical, multiplex bead flow cytometry, Bodipy-FL-GTP, dose response (AID 1334;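 active = fitted half-maximal concentration within the tested range, moderate curve steepness, significant signal drop, and little compound fluorescence or bead-linkage interference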). Particulars: bead-based flow cytometry, Bodipy-FL-GTP binding to GST-Cdc42; at 100 µM (top of the series).
Assay [3] relates to Ras-related protein Rab-7a (dog), GTP binding. Description: blockers of fluorescent GTP binding to Rab7 – biochemical, wildtype, multiplex bead flow cytometry, dose response (AID 1336; call rule not given here).
Assay [4] concerns the target Ras-related C3 botulinum toxin substrate 1 (Homo sapiens) (UniProt P63000). Description: inhibition of wildtype Rac1 nucleotide loading – biochemical, multiplex bead flow cytometry, dose response (AID 1340;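 active = dose curve with midpoint inside tested range, moderate steepness, plateau gap beyond fit error, low compound glow and bead-link interference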). Particulars: GST-Rac1 beads, Bodipy-FL-GTP binding; at 100 µM (top of the series).
In assay [5] the target is GTPase HRas (Homo sapiens) (UniProt P01112). Description: blockade of GTP loading onto mutant Ras – biochemical, activated mutant, multiplex bead flow cytometry, dose response (AID 1341;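 active = dose-response curve with midpoint inside the tested range, moderate steepness, significant amplitude and little compound fluorescence or bead-attachment interference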;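 also: GST-tagged constitutively activated Ras mutant immobilized on beads and multiplexed with other GTPases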).
A short description of assay [6]: interference with biotin-avidin bead interaction – biochemical, flow cytometry, bead-based, counter-screen for RGS protein interaction modulators (AID 1783;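 active = inhibition above 50%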;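 also: median green fluorescence of gated singlet beads compared with DMSO control wells; 0% = DMSO wells and 100% = complete loss of bead fluorescence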). Particulars: streptavidin beads, fluorescein-biotin binding, at 10 µM, stronger effect = higher value.
In assay [7] the target is Guanine nucleotide-binding protein G(o) subunit alpha (Homo sapiens) (UniProt P09471). Briefly: retest of RGS8-Galphao interaction hits – biochemical, multiplexed bead flow cytometry, single concentration, confirmation (AID 1836; in the data active = binding response below about 72% or above about 130%; inactive = in between;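 also: Galphao activated as GDP AlF4 complex before binding bead RGS8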). Conditions: bead-based flow cytometry RGS8-Galphao binding, fluorescence; at 10 µM; actives lie on both sides.
Sequence of Guanine nucleotide-binding protein G(o) subunit alpha (Homo sapiens) (P09471 whole entry, looked up): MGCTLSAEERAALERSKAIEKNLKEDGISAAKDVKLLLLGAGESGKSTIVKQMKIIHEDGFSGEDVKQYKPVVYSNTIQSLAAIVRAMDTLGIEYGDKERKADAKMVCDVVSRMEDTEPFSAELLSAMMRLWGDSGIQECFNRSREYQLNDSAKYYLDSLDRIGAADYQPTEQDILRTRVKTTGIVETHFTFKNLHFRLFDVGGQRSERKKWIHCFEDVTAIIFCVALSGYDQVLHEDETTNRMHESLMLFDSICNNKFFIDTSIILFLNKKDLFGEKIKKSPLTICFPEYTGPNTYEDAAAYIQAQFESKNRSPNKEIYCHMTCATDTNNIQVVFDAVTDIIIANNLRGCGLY
Assay [8] has the same target. Description: retest of RGS7-Galphao interaction hits – biochemical, multiplexed bead flow cytometry, single concentration, confirmation (AID 1837; in the data active = response below about 75% or above about 130%; inactive = in between;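 also: fluorescent Galphao activated with GDP and aluminum fluoride binding bead-coupled RGS7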). Conditions: bead-based flow cytometry RGS7-Galphao binding; at 10 µM; actives lie on both sides.
For assay [9], the target named is Regulator of G-protein signaling 16 (Homo sapiens) + Guanine nucleotide-binding protein G(o) subunit alpha (Homo sapiens) (UniProt O15492+P09471). Briefly: RGS16 and Galphao interaction regulators – biochemical, single concentration, multiplexed bead flow cytometry, confirmation (AID 1838; in the data active = response below about 74% or above about 130%; inactive = in between;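 also: Galphao activated as the GDP aluminium fluoride complex binding bead-coupled RGS16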). Conditions: bead-based flow cytometry, at 10 µM, actives lie on both sides.
Sequence of Regulator of G-protein signaling 16 (Homo sapiens) + Guanine nucleotide-binding protein G(o) subunit alpha (Homo sapiens) (O15492 whole entry, looked up): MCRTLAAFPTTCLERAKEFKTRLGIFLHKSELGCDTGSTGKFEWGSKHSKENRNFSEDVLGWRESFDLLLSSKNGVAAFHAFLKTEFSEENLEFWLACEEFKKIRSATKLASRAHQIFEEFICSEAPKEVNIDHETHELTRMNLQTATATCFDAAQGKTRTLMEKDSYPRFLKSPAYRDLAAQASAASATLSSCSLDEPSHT
Sequence of Regulator of G-protein signaling 16 (Homo sapiens) + Guanine nucleotide-binding protein G(o) subunit alpha (Homo sapiens) (P09471 whole entry, looked up): as the sequence (P09471 whole entry, looked up) above

Assay [10] concerns the target Guanine nucleotide-binding protein G(o) subunit alpha (Homo sapiens) (UniProt P09471). Description: RGS4 and Galphao interaction regulators – biochemical, single concentration, multiplexed bead flow cytometry, confirmation (AID 1840; in the data active = binding response below about 74% or above about 130%; inactive = in between). Particulars: at 10 µM, actives lie on both sides.
The target in assay [11] is Guanine nucleotide-binding protein G(o) subunit alpha (Homo sapiens) + Regulator of G-protein signaling 19 (Homo sapiens) (UniProt P09471+P49795). Description: RGS19 interaction with Gαo, hit retest – biochemical, single point, multiplexed bead flow cytometry, confirmation (AID 1841; in the data active = response below about 50% or above about 160%; inactive = in between;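 also: 100% = no compound control and 0% = blank background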). Conditions: bead-based flow cytometry RGS19-Galphao binding; at 10 µM; actives lie on both sides.
Sequence of Guanine nucleotide-binding protein G(o) subunit alpha (Homo sapiens) + Regulator of G-protein signaling 19 (Homo sapiens) (P09471 whole entry, looked up): as above
Sequence of Guanine nucleotide-binding protein G(o) subunit alpha (Homo sapiens) + Regulator of G-protein signaling 19 (Homo sapiens) (P49795 whole entry, looked up): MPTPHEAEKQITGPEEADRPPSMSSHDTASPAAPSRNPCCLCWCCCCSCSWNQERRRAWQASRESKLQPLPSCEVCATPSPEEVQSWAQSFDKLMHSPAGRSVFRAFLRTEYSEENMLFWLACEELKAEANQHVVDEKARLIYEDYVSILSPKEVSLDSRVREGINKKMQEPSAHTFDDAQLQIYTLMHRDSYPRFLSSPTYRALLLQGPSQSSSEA

A short description of assay [12]: hit retest on RPL19A-GFP reporter strain – cell-based, S. cerevisiae, flow cytometry, cherry picks, mother/daughter gates, confirmation (AID 2270;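 active = GFP response below 50% of the DMSO control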). Particulars: 3 h, at 10 µM, stronger effect = lower value, 100 = same GFP as DMSO wells.
Assay [13] can be described thus: yeast TOR pathway reporter LAP4-GFP change – cell-based, cherry picks, flow cytometry, mother/daughter gates, confirmation (AID 2271;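 active = GFP response above 150% of the DMSO control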;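 also: ratio of sample to DMSO plate mean so 100% equals DMSO level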). Particulars: S. cerevisiae LAP4-GFP strain, 3 h, at 10 µM, stronger effect = higher value.
Assay [14] is described as follows: TOR pathway reporter MEP2-GFP, retest of hits – S. cerevisiae, flow cytometry GFP, cherry picks, confirmation (AID 2272;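 active = GFP response above 150% of the DMSO control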;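 also: ratio of well signal to plate DMSO mean so 100% equals DMSO level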). Conditions: S. cerevisiae MEP2-GFP strain, 3 h, at 10 µM, stronger effect = higher value.
Assay [15] can be described thus: yeast AGP1-GFP fluorescence change, single-dose – cell-based, flow cytometry, S. cerevisiae, cherry picks, confirmation (AID 2273;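 active = GFP response above 150% of the DMSO level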;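 also: median GFP channel fluorescence over the whole cell population gate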). Conditions: S. cerevisiae AGP1-GFP strain, 3 h, at 10 µM.
Assay [16] is described as follows: TOR pathway CIT2 reporter hit retest – S. cerevisiae, GFP fusion, cherry picks, mother/daughter gates, confirmation (AID 2274;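 active = GFP response above 150% of the DMSO level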). Particulars: S. cerevisiae CIT2-GFP strain, flow cytometry, 3 h, at 10 µM, stronger effect = higher value.
For assay [17], the target named is Regulator of G-protein signaling 16 (Homo sapiens) (UniProt O15492). Briefly: small molecules altering RGS protein interactions with GNAO1 – biochemical, multiplexed beads, flow cytometry, RGS4/7/8/16/19, primary screen (AID 1504; call rule not given here;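 also: fluorescently labeled Galpha-o bound to GDP with aluminium fluoride binding biotinylated RGS beads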). Particulars: multiplexed bead flow cytometry, measured here: RGS16 interaction, at 10 µM.
For assay [18], the target named is Regulator of G-protein signaling 4 (Homo sapiens) + Guanine nucleotide-binding protein G(o) subunit alpha (Homo sapiens) (UniProt P49798+P09471). The assay is described as above. Conditions: multiplexed bead flow cytometry, at 10 µM.
Sequence of Regulator of G-protein signaling 4 (Homo sapiens) + Guanine nucleotide-binding protein G(o) subunit alpha (Homo sapiens) (P09471 whole entry, looked up): as the sequence (P09471 whole entry, looked up) above
Sequence of Regulator of G-protein signaling 4 (Homo sapiens) + Guanine nucleotide-binding protein G(o) subunit alpha (Homo sapiens) (P49798 whole entry, looked up): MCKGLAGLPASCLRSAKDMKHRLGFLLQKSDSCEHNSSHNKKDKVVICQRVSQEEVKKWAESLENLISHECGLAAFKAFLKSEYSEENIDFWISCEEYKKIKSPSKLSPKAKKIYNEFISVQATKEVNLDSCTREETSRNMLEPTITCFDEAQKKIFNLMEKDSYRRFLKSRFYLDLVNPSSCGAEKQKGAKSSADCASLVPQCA
The target in assay [19] is Regulator of G-protein signaling 7 (Homo sapiens) (UniProt P49802). Described as above. Particulars: multiplexed bead flow cytometry, measured here: RGS7 interaction, at 10 µM.
In assay [20] the target is Regulator of G-protein signaling 8 (Homo sapiens) (UniProt P57771). The description is as above. Particulars: multiplexed bead flow cytometry, measured here: RGS8 interaction, at 10 µM.
Setting [21] is: measured here: daughter cell gate.
Setting [22] is: measured here: mother cell gate.
The mark [23] stands for this setting: measured here: daughter cell gate response.
Setting [24] is: measured here: mother cell gate response.

For some of these results: Results with a measured potency or affinity are listed apart. Some of the results follow. Activity calls are given as the source filed them.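 The calls were made as follows, unless noted: active = fitted half-maximal concentration within the tested dose range, moderate curve steepness, a statistically real signal drop, and little compound fluorescence or tag-binding interference; inactive = the rest.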

Sequence of Cell division control protein 42 homolog (Homo sapiens) (P60953 whole entry, looked up): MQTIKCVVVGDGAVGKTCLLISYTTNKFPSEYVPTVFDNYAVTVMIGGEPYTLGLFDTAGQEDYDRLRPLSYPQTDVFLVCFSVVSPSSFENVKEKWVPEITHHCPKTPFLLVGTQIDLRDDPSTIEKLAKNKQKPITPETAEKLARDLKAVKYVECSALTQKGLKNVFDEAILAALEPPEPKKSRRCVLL

As to `O=c1[nH]c(=S)[nH]c(O)c1N=Nc1cc2c(cc1[N+](=O)[O-])OCO2`, the call in assay [1], in assay [3] and in assay [5] was inactive. For the same molecule, the fluorescence, percent of control (lower = inhibition) in [2] amounted to 24.3%. In assay [4], this molecule returned a GTP binding signal, raw median fluorescence (lower = inhibition) (MCF (arbitrary fluorescence units)) of 211.

Turning to `Cc1ccc(C)c(OCCCn2cc(C(=O)O)c3ccccc32)c1`, the molecule was classed as inactive in assay [1], in assay [3] and in assay [5]. In [2], this molecule had a fluorescence, percent of control (lower = inhibition) of 61.7%. The GTP binding signal, raw median fluorescence (lower = inhibition) (MCF (arbitrary fluorescence units)) in assay [4] was determined as 36.2.

With `O=C1CN=C(c2ccccc2)c2cc(Br)ccc2N1Cc1cc(=O)n2ccccc2n1`, the molecule was classed as inactive in assay [1] and in assay [5]. This molecule also gave a fluorescence, percent of control (lower = inhibition) in assay [2] of 47.5%. Moreover, in assay [4], the GTP binding signal, raw median fluorescence (lower = inhibition) (MCF (arbitrary fluorescence units)) stood at 216.

As for `Nc1ccc(C(=O)N/N=C2/CN3CCC2CC3)cc1`, in assay [6], the inhibition was -1.4% (inactive). The binding response (% of control) is 102% (inactive) in [7] and 100% (inactive) in [10]. Besides, the response (percent of control binding) in [8] is 98.3% (inactive); in [11], 92.4% (inactive). Further, in assay [9], the response (% of control binding) is 99.4% (inactive).

As to `Cc1ccccc1OCCCn1cc(C(=O)O)c2ccccc21`, the molecule was classed as inactive in assay [1], in [3] and in [5]. The molecule also showed a fluorescence, percent of control (lower = inhibition) in assay [2] of 68.3%. The GTP binding signal, raw median fluorescence (lower = inhibition) (MCF (arbitrary fluorescence units)) in assay [4] was determined as 37.8.

Take `Cc1ccc(C)c(OCCn2cc(C(=O)O)c3ccccc32)c1`: the call in assay [1] was inactive.

For the molecule `C#C[C@]1(O)CC[C@H]2[C@@H]3CCC4=CC(=O)CC[C@]4(C)[C@H]3CC[C@@]21C`, the GFP response vs DMSO in assay [12] was 97% (inactive); in assay [12] (setting [21]) it was 95.9%; in [12] (setting [22]), 95.6%; in assay [14], 107% (inactive). The values for the GFP response relative to DMSO in assay [13], in assay [13] (setting [23]) and in assay [13] (setting [24]) were 103% (inactive), 102% and 101%, respectively. Besides, the GFP response, % of DMSO was 95.4% (inactive) in assay [15], 95.5% (inactive) in assay [16], 97.2% in assay [16] (setting [21]) and 92.6% in assay [16] (setting [22]).

Consider `CN(C)c1ccc(/C=C/C=C2/C(=O)NC(=O)N(c3ccccc3)C2=O)cc1`, for which the molecule was called inactive in assay [1], in assay [3] and in [5]. The molecule further yielded a fluorescence, percent of control (lower = inhibition) in [2] of 23.6%. The molecule further gave a GTP binding signal, raw median fluorescence (lower = inhibition) (MCF (arbitrary fluorescence units)) in assay [4] of 155.

Regarding `CC(C)N(CC#CCC1(O)c2ccccc2-c2ccccc21)C(C)C`, the RGS16–Galpha-o binding response in assay [17] amounted to 180%. Besides, the RGS4–Galpha-o binding response in assay [18] is 106% (active). The same molecule showed an RGS7–Galpha-o binding response in assay [19] of 107%. In assay [20], this molecule came in with an RGS8–Galpha-o binding response of 122%. Further, the inhibition in [6] was 0.7% (inactive). In addition, the binding response (% of control) in assay [7] is 98.5% (inactive); in [10], 99.5% (inactive). In addition, the values for the response (percent of control binding) in [8] and in [11] were 99.5% (inactive) and 110% (inactive), respectively. Further, in assay [9], the response (% of control binding) was 101% (inactive).

`CCOC(=O)c1c(NC(=O)c2c(N)n(CCCOC)c3nc4ccccc4nc23)sc2c1CCCC2`: the result in assay [1], in [3] and in [5] was inactive. The same molecule displayed a fluorescence, percent of control (lower = inhibition) in [2] of 77.3%. The molecule further came in with a GTP binding signal, raw median fluorescence (lower = inhibition) (MCF (arbitrary fluorescence units)) in assay [4] of 151.

For `COCCCn1c(N)c(C(=O)Nc2sc3c(c2C(=O)OC)CCCC3)c2nc3ccccc3nc21`, the call in assay [1], in assay [3] and in assay [5] was inactive. In assay [2], the fluorescence, percent of control (lower = inhibition) amounted to 85.2%. The GTP binding signal, raw median fluorescence (lower = inhibition) (MCF (arbitrary fluorescence units)) in [4] came to 139.

With `O=c1[nH]c(=S)[nH]c(O)c1N=Nc1ccc(S(=O)(=O)N2CCc3ccccc32)cc1`, the molecule was called inactive in assay [1], in assay [3] and in assay [5]. Besides, the fluorescence, percent of control (lower = inhibition) in [2] was 44.9%. This molecule returned a GTP binding signal, raw median fluorescence (lower = inhibition) (MCF (arbitrary fluorescence units)) in [4] of 312.

`CCN(CC)c1ccc(/C=N/c2sc3c(c2C#N)C2CCN3CC2)c(O)c1`: the call in assay [1], in assay [3] and in assay [5] was inactive. This molecule registered a fluorescence, percent of control (lower = inhibition) in assay [2] of 91.1%. Moreover, the GTP binding signal, raw median fluorescence (lower = inhibition) (MCF (arbitrary fluorescence units)) in assay [4] was 248.

For `CC12CN3CC(C)(CN(C1)C31CCOCC1)C2=O`, the GFP response vs DMSO in assay [12] was 95.6% (inactive); in [12] (setting [21]), 96.9%; in [12] (setting [22]), 96.6%; in [14] it was 96.2% (inactive). The GFP response relative to DMSO in [13] is 99.2% (inactive); in assay [13] (setting [23]), 97.6%; in [13] (setting [24]), 100%. Moreover, the GFP response, % of DMSO is 99.5% (inactive) in [15], 101% (inactive) in assay [16], 103% in [16] (setting [21]) and 101% in [16] (setting [22]).

As for `C[C@]12CC[C@@H](O)C[C@@H]1CC[C@@H]1[C@@H]2CC[C@]2(C)[C@@H](O)CC[C@@H]12`, the GFP response vs DMSO in assay [12] is 92.2% (inactive); in assay [12] (setting [21]) it was 87.3%; in assay [12] (setting [22]) it was 94.1%; in [14], 89.9% (inactive). Besides, the results for the GFP response relative to DMSO in assay [13], in assay [13] (setting [23]) and in assay [13] (setting [24]) were 112% (inactive), 107% and 119%, respectively. For the same molecule, the GFP response, % of DMSO in [15] is 90% (inactive); in [16], 85.5% (inactive); in [16] (setting [21]) it was 86.2%; in assay [16] (setting [22]), 87.8%.

Take `O=C1C(=O)c2ccccc2-c2ccccc21`: the GFP response vs DMSO in assay [12] is 122% (inactive); in assay [12] (setting [21]) it was 106%; in assay [12] (setting [22]), 116%; in assay [14], 117% (inactive). In addition, the GFP response relative to DMSO in [13] is 171% (active); in assay [13] (setting [23]) it was 143%; in assay [13] (setting [24]), 169%. In addition, the GFP response, % of DMSO was 126% (inactive) in assay [15], 88.7% (inactive) in assay [16], 89.9% in assay [16] (setting [21]) and 82.6% in assay [16] (setting [22]).

For the molecule `O=C1CN=C(c2ccccc2F)c2cc(Cl)ccc2N1`, the GFP response vs DMSO was 99.3% (inactive) in assay [12], 99% in assay [12] (setting [21]), 99.1% in [12] (setting [22]) and 100% (inactive) in [14]. Further, the GFP response relative to DMSO in [13] was 97.4% (inactive); in assay [13] (setting [23]), 98.7%; in assay [13] (setting [24]), 98.3%. Moreover, the GFP response, % of DMSO in [15] is 98% (inactive); in assay [16], 107% (inactive); in assay [16] (setting [21]) it was 105%; in assay [16] (setting [22]) it was 111%.

With `Cc1cc(OCCCn2cc(C(=O)O)c3ccccc32)ccc1Cl`, the call in assay [1], in assay [3] and in assay [5] was inactive. Also, in [2], the fluorescence, percent of control (lower = inhibition) was 58.1%. In [4], the GTP binding signal, raw median fluorescence (lower = inhibition) (MCF (arbitrary fluorescence units)) was found to be 28.5.

Values taken from PubChem BioAssay.
